Assay outcomes: PubChem, several laboratories
Compounds with a hit are over-represented: about 1.4% of the library has one in this group of screens.
CCHFV vOTU inh = blocks the CCHF virus ovarian tumor domain protease; inhibition, % at 11.5 µM; AID 651958; CCHFV vOTU protease, Pep-AMC fluorescence; hit rate 0.55% among 370,000; in the data active means inhibition above about 30%; further: 0% = vehicle wells with enzyme and 100% = no enzyme wells
SARS 3CLpro inh-1 = SARS-CoV 3CLpro protease inhibition; recombinant SARS-CoV 3CLpro, quenched FRET peptide cleavage; inhibition, % at 6 µM; P0C6X7; AID 1706; hit rate 0.14% among 290,000; in the data active means inhibition above about 12%
BJeLR lethal = BJeLR cell viability loss; inhibition, % (test concentration not listed); AID 1554; BJeLR (HRASV12) viability, CellTiter-Glo ATP luminescence, 48 h; hit rate 0.17% among 300,000; in the data active means inhibition above about 50%
MazEF act = activators of E. coli MazEF toxin-antitoxin RNase; P0AE70; FAM/BHQ RNA-DNA oligo cleavage fluorescence, 5 h; activation, % at 20 µM; hit rate 0.32% among 350,000; in the data active means activation above about 50%
Target sequence (P0AE70 whole entry, looked up): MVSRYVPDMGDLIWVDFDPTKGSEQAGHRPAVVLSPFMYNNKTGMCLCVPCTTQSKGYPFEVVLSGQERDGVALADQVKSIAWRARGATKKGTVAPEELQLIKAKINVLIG
VHR inh abs = DUSP3 (human) phosphatase inhibition; hit rate 0.52% among 290,000; P51452; inhibition, % at 13.3 µM; AID 1654; recombinant VHR phosphatase, pNPP absorbance; in the data active means inhibition above about 50%
Target sequence (P51452 whole entry, looked up): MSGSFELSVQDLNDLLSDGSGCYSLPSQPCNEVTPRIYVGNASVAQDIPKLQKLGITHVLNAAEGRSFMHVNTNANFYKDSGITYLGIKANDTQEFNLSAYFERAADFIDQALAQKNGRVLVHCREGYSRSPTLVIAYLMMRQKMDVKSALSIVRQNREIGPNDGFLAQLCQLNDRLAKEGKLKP
SARS 3CLpro inh-2 = confirmation of SARS coronavirus 3C-like protease inhibitors; shares compounds with SARS 3CLpro inh-1; QFRET protease activity assay, 3CLpro; inhibition, % at 6 µM; hit rate 36% among 380; in the data active means inhibition above about 13%
* hit, by the source's call; nt = no result shown.

SMILES	CCHFV vOTU inh	SARS 3CLpro inh-1	BJeLR lethal	MazEF act	VHR inh abs	SARS 3CLpro inh-2
CCCc1c(C(=O)N/N=C/c2c(OC)ccc3ccccc23)nnn1-c1nonc1N	-2	14*	5	-28	1	0
CC(=O)c1c(OC(=O)c2ccco2)c2ccccc2n1C	-4	13*	2	2	6	16*
O=C(Nc1ccc(NC(=S)NC(=O)c2ccccc2Cl)cc1)c1cccc(Cl)c1	2	16*	11	-7	nt	4
CC(=O)c1cc(-c2ccccc2)[nH]c1N1CCOCC1	1	46*	-2	-3	30	6
Cc1ccc(C(=O)c2c3ccccc3[n+]([O-])n2CCC(N)=O)cc1	0	33*	5	9	29	36*
COc1cccc(/C=N/NC(=O)c2nnn(-c3nonc3N)c2CN(C)c2ccccc2)c1	18	12*	4	-6	2	0
CC(=O)NC1C(=O)N(CCN2CCOCC2)c2ccc(Br)cc21 (stereo not drawn)	-1	14*	-1	-7	-22	47*
NC(=O)N/N=C/c1ccc([N+](=O)[O-])o1	11	nt	nt	-6	nt	nt
COc1ccc(-n2c(-c3ccc(Cl)cc3)c[n+]3c2CCc2ccccc2-3)cc1	-1	4	1	17	20	nt
COc1cc(CNCCc2c[nH]c3ccccc23)cc(OC)c1	-7	71*	6	12	16	-5
Cc1cc(C)c(N(C(=O)Cn2nnc3ccccc32)C(C(=O)NC(C)(C)C)c2ccsc2)c(C)c1 (stereo not drawn)	17	43*	-4	0	6	69*
O=C(CC1S/C(=N/N=C/c2ccco2)NC1=O)Nc1ccccc1 (stereo not drawn)	8	-2	2	7	18	nt
CCCNC(=S)NNC(=O)c1cc(-c2cccnc2)nc2ccccc12	10	3	12	6	13	nt
Cc1ccc(NC(=O)CCC(=O)NNC(=O)C(c2ccccc2)c2ccccc2)c(C)c1	-8	14*	2	-4	17	0
Cc1ccc(C)c(NC(=O)c2cc(=O)c3ccccc3o2)c1	-10	-1	3	7	-3	nt
COC(=O)c1cccc(N2C(=O)C[C@](Sc3ccc(OC)cc3)(C(=O)N3CCOCC3)[C@H]2c2ccc(OC)cc2)c1	20	nt	nt	nt	nt	nt
C=CCN1C(=O)[C@@H](CC(=O)NCc2cccc(C(F)(F)F)c2)[C@]2(C(=O)OCC)CCCCC/C=C/12	16	nt	nt	nt	nt	nt
COc1ccccc1C(=O)NC1CCCCN(Cc2cccc(Cl)c2)C1=O (stereo not drawn)	0	nt	nt	nt	nt	nt
Cc1ccc(C(=O)c2c3ccc([N+](=O)[O-])cc3[n+]([O-])n2CCC(N)=O)cc1	12	12*	3	1	10	12
O=C(C1CCCN1S(=O)(=O)c1ccccc1[N+](=O)[O-])N1CCN(c2ccccc2)CC1 (stereo not drawn)	5	nt	nt	nt	nt	nt
N[C@H]1CC[C@@H]2SC[C@@H](C(=O)O)N2C1=O	-2	nt	nt	nt	nt	nt
O=C(Cc1ccc(Cl)c(Cl)c1)Nc1cccnc1	-13	23*	-9	9	2	21*
CNC(=O)[C@@H](NC(=O)[C@H](CC(C)C)[C@H](O)C(=O)NO)C(C)(C)C	2	nt	nt	nt	nt	nt
CCC(C(=O)NCCCN1CCN(CC)CC1)n1nc(C)n2c(cc3occc32)c1=O (stereo not drawn)	-1	-1	14	4	-8	nt
CCN(CC)c1nc(N)c(C#N)c(CC#N)c1C#N	8	nt	-5	-8	nt	nt
SMILES	CCHFV vOTU inh	SARS 3CLpro inh-1	BJeLR lethal	MazEF act	VHR inh abs	SARS 3CLpro inh-2
Cc1ccc(-c2nn(-c3ccccc3)cc2NC(=O)CCl)cc1	9	14*	-3	-24	4	13*
CC(C)(C)c1ccc(C(=O)Nc2ccc(S(=O)(=O)Nc3cnc4ccccc4n3)cc2)cc1	10	14*	7	-2	nt	8
COC(=O)C1C(O)=C(C=Nc2ccccc2)C(=O)CC1(C)C (stereo not drawn)	5	2	1	10	15	nt
CCOC(=O)c1cc(-c2ccccc2)sc1N	9	59*	2	11	18	33*
COc1cc2ccccc2nn1	-19	-1	-4	7	-15	nt
Cc1cccc(NC(=S)NN2CCOCC2)c1C	15	13*	-20	3	-21	0
C=CCN1C(=O)[C@@H](CC(=O)NCCC(C)C)[C@]2(C(=O)OC)CCCCC=C12	1	nt	nt	nt	nt	nt
O=S1(=O)c2ccc(Br)cc2OC[C@@H](Cc2ccccc2)N1Cc1cn(CC2CCCCC2)nn1	15	nt	nt	nt	nt	nt
N/C(=N\S(=O)(=O)c1cc(C(F)(F)F)cc(C(F)(F)F)c1)c1ccc(Cl)cc1	23	14*	-13	-3	-2	6
CCC(=O)Nc1ccc(NC(=O)c2ccco2)cc1	-7	1	-2	-13	18	nt
O=S(=O)(c1cccc(NC(=S)N2CCN(c3ccccc3)CC2)c1)C(F)F	-2	13*	-4	3	-6	3
COC(=O)C[C@@H]1CC[C@H]2[C@@H](COc3ccc(NC(=O)Nc4ccccc4)cc3C(=O)N2C)O1	2	nt	nt	nt	nt	nt
Cn1ncc(Cl)c1C(=O)Nc1ccc2c(c1)OCO2	-16	13*	-1	9	14	0
O=S1(=O)c2ccc(N3CCC[C@@H]3CO)cc2O[C@@H]2CCN1C2	-6	nt	nt	nt	nt	nt
Cc1cc(=O)n(Cc2ccco2)c(=S)[nH]1	11	nt	nt	4	nt	nt
O=C(c1cc(C2CC2)on1)N(C1CCCCC1)C1CCOCC1	4	nt	nt	nt	nt	nt
O=c1[nH]c(=O)n(-c2ccccc2F)c(O)c1/C=C1\C=Nc2ccccc21	-4	29*	-1	-17	-3	38*
CC1CCCC(C)N1CCCNC(=O)C1CCCN(c2ncnc3c2nc2n3CCCCC2)C1 (stereo not drawn)	24	5	10	7	43	nt
O=C(O)/C(=C\c1cccc(OCc2ccccc2)c1)c1ccc(F)cc1	19	16*	1	9	6	6
CCCCCc1c2c(cc(O)c1C(=O)O)OC(=O)c1c(cc(OC)cc1C(=O)CCCC)O2	nt	15*	4	0	26	9
CC(C)NC(=O)CN1CCN(c2ncccn2)CC1	4	12*	-7	-4	-14	1
CCOC(=O)c1c(N)sc(C(O)(C(F)(F)F)C(F)(F)F)c1-c1ccccc1	-7	12*	-3	-1	12	10
CC1CCN(c2ccc3nnc(CCC(=O)NCCCOC(C)C)n3n2)CC1	9	16*	0	-4	4	-1
COc1ccc(C(=O)n2c(SC)nc3cc4c(cc32)OCCO4)cc1	9	12*	3	1	28	92*
O=C(c1ccc(F)c(F)c1)N1CCC(Oc2cccnc2)CC1	0	nt	nt	nt	nt	nt
O=C(Nc1ccc(F)cc1)OCCN1C(=O)CCC12CCC(c1ccccc1)CC2 (stereo not drawn)	2	nt	nt	nt	nt	nt
Cc1ccc(C(=O)O)cc1NC(=S)NC(=O)c1ccc(COc2ccccc2)cc1	1	16*	-7	-8	-2	13*
